Our source for the Potency values is PubChem BioAssay (Tox21).

Records with an inconclusive call do not appear. Entries that show only a call come without a potency. The source made the active and inactive calls. Calls follow the shape of the full dose curve.

The assay is described as follows: cAMP Responsive Elements (CRE) small molecule agonists, cell-based qHTS assay (AID 1963590). As to conditions: CRE-bla HEK293T, beta-lactamase FRET ratio, 3 h; series mostly up to 92.4 µM. From the text: U.S. Tox21 Program National Center for Advancing Translational Sciences [NCATS] Division of Preclinical Innovation [DPI] U.S. Environmental Protection Agency [EPA] National Institutes of Environmental Health Sciences [NIEHS] National Toxicology Program [NTP] U.S. Food and Drug Administration [FDA] Tox21 Assay Overview: CREB (cyclic-AMP Responsive Element Binding Protein) is a cellular transcription factor. It binds to certain DNA sequences called cAMP Responsive Elements (CRE) and regulates the transcription of the genes. […] This cell line can be used to find agonists/antagonists of the cyclic AMP signaling pathway. The activation of the report gene under culture conditions can be detected by fluorescence intensity. This cell line has been used to screen the Tox21 10K compound library to identify agonists that induce oxidative stress.
Tox21 Assay Protocol Summary: CRE-bla Hek 293T cells were suspended in assay medium (DMEM containing 10% dialyzed FBS, 0.1 mM NEAA, 1 mM sodium pyruvate and 25 mM HEPES) and dispensed at 2,000 cells/5 uL /well into 1536-well black wall/clear bottom plates using a Multidrop Combi (ThermoFisher Scientific, Waltham, MA) dispenser. After the assay plates were incubated at 37 C/5% CO2 for 18 hrs, 23 nL of compounds dissolved in DMSO, positive controls or DMSO only was transferred to the assay plate by a pintool workstation (Kalypsys, San Diego, CA). After the plates were incubated at 37 C/5% CO2 for 3 hrs, 1 uL of LiveBLAzer B/G FRET substrate (Invitrogen, Carlsbad, CA) was added to each well using Bioraptr Flying Reagent Dispenser (FRD, Aurora Discovery, San Diego, CA). The plates were incubated at room temperature for 2 h.
Regarding `COCC(=O)O`, the Potency entry is “inactive”.
In the case of `COc1cc(O)c(C(=O)c2ccccc2)cc1S(=O)(=O)O`, the Potency result was “inactive”.
The entry for `Oc1cccc(O)c1` is “inactive”; for `NCCOCCO` it is “inactive”.
As for `Oc1ccc2ccccc2c1N=Nc1ccccc1`, the Potency result was “inactive”.
Regarding `CCCCCCCCCCO`, the Potency result is “inactive”.
With `CC(=O)OCC(COC(C)=O)OC(C)=O`, the Potency result was “inactive”.
As for `CC1(C)S[C@@H]2[C@H](NC(=O)[C@H](N)c3ccccc3)C(=O)N2[C@H]1C(=O)O`, the Potency entry was “inactive”.
Take `C=C1C2CCC(C2)C1(C)C` (stereo not given): the Potency result was “inactive”.
To `O=S1(=O)CCCO1` belongs “inactive”; to `CCCNC(=O)NS(=O)(=O)c1ccc(Cl)cc1`, “inactive”; to `CC(=O)c1ccc(S(=O)(=O)NC(=O)NC2CCCCC2)cc1`, “inactive”.
`O=C(O)CCCCCCCCC(=O)O`: the Potency entry is “inactive”.
As to `CC(=O)C(C)C`, the Potency result was “inactive”.
On to `COC(C)COC(C)COC(C)CO` (stereo not given), for which the Potency result was “inactive”.
For `C[C@]12CC[C@@H]3c4ccc(O)cc4CC[C@H]3[C@@H]1CC[C@@H]2O`, the Potency entry is “inactive”.
With `NC(=O)NO`, the Potency entry was “inactive”.
In the case of `CCC(O)OCCCOC` (stereo not given), the Potency result was “inactive”.
With `CCOC(=O)C1OC1c1ccccc1` (stereo not given), the Potency entry was “inactive”.
In the case of `O=C1NS(=O)(=O)c2ccccc21`, the Potency entry was “inactive”.
For `C=CN1CCCC1=O`, the Potency result was “inactive”.
As for `CC(C)[C@@H]1CC[C@@H](C)C[C@H]1O`, the Potency result was “inactive”.
To `CC(C)(CO)CO` belongs “inactive”; to `Cc1ncc([N+](=O)[O-])n1C`, “inactive”; to `CC(C)CCCCCCCOC(=O)CCCCC(=O)OCCCCCCCC(C)C`, “inactive”.
For the molecule `COC(=O)c1ccccc1`, the Potency result was “inactive”.
The entry for `Nc1ccc(O)c(C(=O)O)c1` is “inactive”; for `CCCCCCCC(=O)OCC(COC(=O)CCCCCCC)OC(=O)CCCCCCC` it is “inactive”; for `CC(O)C(=O)O` (stereo not given) it is “inactive”.
In the case of `NC(=S)NNC(N)=S`, the Potency result was “inactive”.
The entry for `Cc1ncc([N+](=O)[O-])n1CCO` is “inactive”.
With `CN(C)CCOC(C)(c1ccccc1)c1ccccn1` (stereo not given), the Potency result was “inactive”.
Take `NNc1ccc(C(=O)O)cc1`: the Potency entry is “inactive”.
As to `Cc1ccc([N+](=O)[O-])cc1N`, the Potency result is “inactive”.
`CCc1ccccc1CC`: the Potency entry was “inactive”.
With `NCCNc1cccc2ccccc12`, the Potency entry is “inactive”.
As for `Cc1nnc(NS(=O)(=O)c2ccc(N)cc2)s1`, the Potency result was “inactive”.
For `[O-]/[N+](=N\O)c1ccccc1`, the Potency result is “inactive”.
Regarding `CC(=O)[C@@]1(O)CC[C@H]2[C@@H]3C[C@H](C)C4=CC(=O)C=C[C@]4(C)[C@@]3(F)[C@@H](O)C[C@@]21C`, the Potency entry was “inactive”.
Consider `CCN(CC)C(=S)SSC(=S)N(CC)CC`, for which the Potency result was “inactive”.
